The list is not random: actives were taken first. Their share in the collection is about 1.7%.
PriA SSB inh = blocks PriA binding to SSB C-terminal tail. AlphaScreen SSBct-PriA binding, biotinylated peptide. inhibition, % at 33 µM. 0.6% of 430,000 active. AID 1272365; in the data active means inhibition mostly above about 37%, no sharp cut-off; inactive means mostly below about 20%
PrP 5UTR inh = suppresses PrP 5' UTR mRNA reporter expression. cell-based PrP 5' UTR mRNA reporter, plate reader. inhibition, % (test concentration not listed). 0.35% of 340,000 active. AID 488862; in the data active means inhibition above about 52%
BJeLR lethal = BJeLR cell viability loss | BJeLR (HRASV12) viability, CellTiter-Glo ATP luminescence, 48 h | inhibition, % (test concentration not listed) | 0.17% of 300,000 active | AID 1554; in the data active means inhibition above about 50%
PfHsp40 rescue = restores yeast growth despite PfHsp40 toxicity; 0.68% of 340,000 active; AID 504582; growth rescue, % at 12.5 µM; S. cerevisiae expressing PfHsp40, growth rescue, ATP luminescence; in the data active means growth rescue above about 28%, passing the limit was not always enough;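 further: yeast W303a lacking pdr1 and pdr3 grown in galactose medium; growth measured after three days at 30 °C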
PrPC TRFRET = inhibitors of human cell surface prion protein PrPC. TR-FRET read-out. inhibition, % at 13.8 µM. 0.43% of 370,000 active. P04156. AID 720596; in the data active means inhibition above about 24%
Y pestis TopoI = blocks Yersinia pestis topoisomerase I activity; Y. pestis Topo-I cleavage product accumulation, plate reader; activity, % at 10 µM; 0.064% of 360,000 active; AID 504884; in the data active means activity above about 50%, passing the limit was not always enough
Numbers stand for hits; – = inactive; · = not tested or not shown; ! = not active in a repeat.

SMILES | PriA SSB inh | PrP 5UTR inh | BJeLR lethal | PfHsp40 rescue | PrPC TRFRET | Y pestis TopoI
CC1CCc2c(C(=O)Nc3ccccn3)csc2C1 (stereo not drawn) | – | – | – | 264.8 | – | –
Cc1ccc(C(O)CNC(=O)C2(c3ccc(Cl)cc3)CCCC2)o1 (stereo not drawn) | – | · | · | · | · | ·
Cc1noc(C)c1CCC(=O)NCC1(c2cccs2)CCOCC1 | – | · | · | · | · | ·
O=C(c1ccc(-c2cc(O)c3ncccc3c2)cc1)N1CCNCC1 | 74.4 | – | · | – | – | –
Oc1cccc2c(NC(=S)Nc3ccc(OC(F)F)cc3)cccc12 | 54 | – | – | – | – | –
CCS(=O)(=O)N1Cc2ccccc2CC1C(=O)NC(C)C12CC3CC(CC(C3)C1)C2 (stereo not drawn) | – | – | – | – | 31 | –
COc1ccc(CCNCCC(c2ccccc2)c2ccccc2)cc1OC | · | · | · | · | – | –
CCOc1ccc(NC(=O)n2ncc3c(C)cccc32)cc1 | – | – | – | · | – | –
COc1ccc(C(=O)NC(=S)NNC(=O)c2ccc(O)cc2)cc1[N+](=O)[O-] | – | – | – | 51.8 | – | –
Cc1ccccc1NC(=O)c1ccc(Nc2c([N+](=O)[O-])cc([N+](=O)[O-])c3ccccc23)cc1 | 47.9 | – | – | – | – | –
CC(=NNC(=S)Nc1cccc(C)c1)c1ccccn1 | – | – | · | 116 | – | –
COc1ccc(Br)c(C(=O)NC2CCCC2)c1 | – | – | – | – | – | –
O=C(CCc1csc(NC(=O)c2ccc(=O)[nH]c2)n1)NCCc1ccc(F)cc1 | – | · | · | · | · | ·
CCc1c(C2(O)CCCCC2)[nH]c2ccc(C(F)(F)F)cc12 | – | – | – | 351.1 | – | –
O=C(O)CCC(=NNc1ccccc1[N+](=O)[O-])c1cccs1 | 42.3 | · | · | · | · | ·
Cc1nc2ncccn2c1-c1csc(Nc2ccc(O)cc2)n1 | – | – | – | – | – | –
COc1ccc(NCc2ccc(OC)c(Cn3ccnc3)c2)c(OC)c1 | 72.7 | – | – | – | – | –
Nc1ccccc1Nc1cc(-c2ccccc2)nn1-c1ccccc1 | 59.9 | – | – | – | – | –
COc1ccc(-c2cn3c(C(=O)NCc4cccnc4)csc3n2)cc1 | – | · | · | · | · | ·
O=S(=O)(NCCn1ccnc1-c1ncccn1)c1ccc2c(c1)CCCC2 | 96 | · | · | · | · | ·
Cc1cccc(CCNC(=O)CN(C)S(=O)(=O)c2cnc[nH]2)c1 | – | – | – | 70.3 | – | –
CSc1ccc2nc(N(Cc3cccnc3)C(=O)c3ccc(C(=O)c4ccccc4)cc3)sc2c1 | – | · | · | · | · | ·
COc1nc(C(N)=NO)nc(N2CCCCC2)n1 | – | · | · | · | · | ·
O=S(=O)(NCCNc1ccc(Nc2ccccn2)nn1)c1ccccc1Cl | 89.0 | · | · | · | · | ·
c1ccc(-c2nnc(-c3ccccn3)c(-c3ccccn3)n2)nc1 | – | · | – | · | – | –
SMILES | PriA SSB inh | PrP 5UTR inh | BJeLR lethal | PfHsp40 rescue | PrPC TRFRET | Y pestis TopoI
COC(=O)C(=N/Nc1ccccc1C(=O)OC)/C(C)=N/O | · | – | – | 137.2 | – | –
CCC1CCc2c(c3ccccc3[nH]c2=O)O1 (stereo not drawn) | 86.8 | – | – | – | – | –
Oc1c(N=Nc2ccc(F)cc2)ccc2ccccc12 | 38.6 | – | – | – | – | –
Nc1c(C=C2C=CC(=O)C(O)=C2)c(=O)nc2sc(CC(=O)N3CCCC3)nn12 | – | · | · | · | · | ·
Nc1ccc2ccccc2c1[N+](=O)[O-] | – | – | · | – | – | –
CCOC(=O)c1c(-c2cccs2)csc1NC(=O)CSc1ncnc2sc3c(c12)CCCC3 | – | · | · | · | · | ·
O=C(c1ccccc1)N1CCN(c2ccc(NCc3ccc4c(c3)OCO4)cc2)CC1 | 46.2 | – | – | – | – | –
COc1ccc(-n2nc3c(c2NC(=O)C(=O)NCC2CCCO2)CSC3)cc1 (stereo not drawn) | – | · | · | · | · | ·
COc1ccc(C(=O)CC(=O)C(=O)Nc2cc(OC)c(OC)c(OC)c2)cc1 | – | – | – | – | – | –
CNS(=O)(=O)c1ccc(NC(=O)Cc2cccs2)cc1 | 45.0! | · | · | · | · | ·
COC(=O)c1ccc(S(=O)(=O)NCCn2ccnc2-c2ncccn2)cc1 | 96 | · | · | · | · | ·
COC(=O)c1ccc(N2C(=O)CC(N(C)CCc3ccc(OC)c(OC)c3)C2=O)cc1 (stereo not drawn) | – | – | – | 451 | – | –
O=[N+]([O-])c1ccc(S(=O)(=O)c2ccccc2)nc1 | – | – | – | 288.6 | – | –
CC(=NNC(=S)Nc1ccc(C)cc1)c1ccccn1 | – | – | · | – | – | –
Cc1cc(C(=O)Nc2ccc(Nc3ccccc3)cc2)ccc1[N+](=O)[O-] | 54.1 | – | – | – | – | –
CC1CCCCN1C(=O)c1cccc(NC2=C(Cl)C(=O)N(Cc3ccccc3)C2=O)c1 (stereo not drawn) | – | – | · | 30.9 | · | –
O=S(=O)(NCCn1ccnc1-c1ncccn1)c1ccc(Cl)s1 | 44 | · | · | · | · | ·
Fc1ccc2c(c1)C(c1ccc(N3CCOCC3)cc1)=NNC(c1cccs1)=N2 | 40 | – | – | – | · | –
CCS(=O)(=O)NCCOc1ccc2nnc(-c3ccccc3)n2n1 | – | · | · | · | · | ·
CCC(=O)NCc1ccc2c(c1)cc(C)n2C | – | · | · | · | · | ·
O=C(Cc1cccs1)NCCCS(=O)(=O)N1CCN(c2ncccn2)CC1 | – | · | · | · | · | ·
Clc1ccc(CO/N=C(\Cn2ccnc2)c2ccc(Cl)cc2Cl)c(Cl)c1 | · | · | – | · | · | ·
COc1ccc(OC)c(NC(=O)c2oc3ccccc3c2NC(=O)c2ccc(Cl)cc2Cl)c1 | – | · | · | · | · | ·
CCSc1ccccc1C(=O)N1c2ccccc2CC1C(N)=O (stereo not drawn) | – | · | · | · | · | ·
O=C(CSc1nnc(-c2ccc(Cl)cc2)n1Cc1ccco1)c1ccccc1 | – | · | · | · | · | ·
SMILES | PriA SSB inh | PrP 5UTR inh | BJeLR lethal | PfHsp40 rescue | PrPC TRFRET | Y pestis TopoI
Cc1[nH]nc(C(=O)NN=Cc2ccccc2Cl)c1N=NN(C)C | – | – | · | 41.3 | – | –
CSc1ncccc1C(=O)N1CCC(CNC(=O)C(=O)NCc2ccc(F)cc2)CC1 | – | · | · | · | · | ·
COc1cc(=O)n(-c2ccccc2)nc1C(=O)Nc1ccccc1-c1ccc(=O)n(C)n1 | – | · | · | · | · | ·
Cc1ccc(NC(=O)Cn2nc3c(Oc4cccc(C)c4C)nc4ccccc4n3c2=O)cc1C | – | · | · | · | · | ·
Cc1ccc(S(=O)(=O)NNC(=O)c2c(O)c3ccccc3[nH]c2=O)cc1 | – | – | – | – | – | –
COc1cccc(NC(=O)C/C(C)=N/NC(=O)c2ccccc2Cl)c1 | · | – | – | 39 | – | –
COc1ccccc1N(CCC#N)C(=O)CSc1nc(-c2ccccc2)cn1N | – | – | – | 36.2 | – | –
O=C(NN=Cc1c(O)n(CCc2ccc(F)cc2)c(=O)[nH]c1=O)c1ccncc1 | – | · | · | · | · | ·
Cc1cccc2sc(OC3CN(C(=O)c4ccc5nc[nH]c5c4)C3)nc12 | – | · | · | · | · | ·
CC1CCN(c2ccc(-c3cccs3)nn2)CC1 | – | 79.7 | – | – | – | –
Cc1cc(C(=O)COC(=O)CC2Sc3ccccc3NC2=O)c(C)n1-c1cccc(C(F)(F)F)c1 (stereo not drawn) | – | – | – | – | – | –
